# Laboratory results reported in the supplement of paper PMC4466140.
# Key:
# Experiment in all cases: SPOT peptide array binding signal intensity (averaged, normalized) (arbitrary units (background-subtracted, floor 0; scale differs between SH3 domains)); higher = stronger binding of the SH3 domain to the peptide
# AgAbp1 = target: AgAbp1
# Procedure, shortened: (§1)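 The binding signal is the normalized, background-subtracted spot intensity averaged over replicates; its arbitrary units differ between domains. It was obtained by incubating 10 μg/ml GST-fused SH3 domains from four yeast species overnight at 4°C in TBS-based blocking buffer on cellulose membranes with synthetic 15-mer peptides, cysteines replaced by serines, then detecting with anti-GST antibody, HRP anti-mouse secondary and luminol.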
# AgBbc1 = target: AgBbc1
# Procedure, shortened: as §1
# AgBem1-D1 = target: AgBem1-D1
# Procedure, shortened: as §1
# AgBzz1-D1 = target: AgBzz1-D1
# Procedure, shortened: as §1
# AgBzz1-D2 = target: AgBzz1-D2
# Procedure, shortened: as §1
# AgCyk3 = target: AgCyk3
# Procedure, shortened: as §1
# AgFus1 = target: AgFus1
# Procedure, shortened: as §1
# AgHof1 = target: AgHof1
# Procedure, shortened: as §1
# AgHse1 = target: AgHse1
# Procedure, shortened: as §1
# AgLsb1 = target: AgLsb1
# Procedure, shortened: as §1
# AgLsb4 = target: AgLsb4
# Procedure, shortened: as §1
# AgMyo5 = target: AgMyo5
# Procedure, shortened: as §1
# AgNbp2 = target: AgNbp2
# Procedure, shortened: as §1
# AgRvs167 = target: AgRvs167
# Procedure, shortened: as §1
# AgSho1 = target: AgSho1
# Procedure, shortened: as §1
# AgSla1-D1-D2 = target: AgSla1-D1-D2
# Procedure, shortened: as §1
# AgSla1-D3 = target: AgSla1-D3
# Procedure, shortened: as §1
# CaAbp1-D1 = target: CaAbp1-D1
# Procedure, shortened: as §1
# CaAbp1-D2 = target: CaAbp1-D2
# Procedure, shortened: as §1
# CaBbc1 = target: CaBbc1
# Procedure, shortened: as §1
# CaBem1-D1 = target: CaBem1-D1
# Procedure, shortened: as §1
# CaBzz1-D1 = target: CaBzz1-D1
# Procedure, shortened: as §1
# CaBzz1-D2 = target: CaBzz1-D2
# Procedure, shortened: as §1
# CaCyk3 = target: CaCyk3
# Procedure, shortened: as §1
# CaFus1 = target: CaFus1
# Procedure, shortened: as §1
# CaHof1 = target: CaHof1
# Procedure, shortened: as §1
# CaHse1 = target: CaHse1
# Procedure, shortened: as §1
# CaLsb1 = target: CaLsb1
# Procedure, shortened: as §1
# CaLsb4 = target: CaLsb4
# Procedure, shortened: as §1
# CaMyo5 = target: CaMyo5
# Procedure, shortened: as §1
# CaNbp2 = target: CaNbp2
# Procedure, shortened: as §1
# CaRvs167 = target: CaRvs167
# Procedure, shortened: as §1
# CaRvs167-3 = target: CaRvs167-3
# Procedure, shortened: as §1
# CaSho1 = target: CaSho1
# Procedure, shortened: as §1
# CaSla1-D1-D2 = target: CaSla1-D1-D2
# Procedure, shortened: as §1
# CaSla1-D3 = target: CaSla1-D3
# Procedure, shortened: as §1
# ScAbp1 = target: ScAbp1
# Procedure, shortened: as §1
# ScBbc1 = target: ScBbc1
# Procedure, shortened: as §1
# ScBem1-D1 = target: ScBem1-D1
# Procedure, shortened: as §1
# ScBzz1-D1 = target: ScBzz1-D1
# Procedure, shortened: as §1
# ScBzz1-D2 = target: ScBzz1-D2
# Procedure, shortened: as §1
# ScCyk3 = target: ScCyk3
# Procedure, shortened: as §1
# ScFus1 = target: ScFus1
# Procedure, shortened: as §1
# ScHof1 = target: ScHof1
# Procedure, shortened: as §1
# ScHse1 = target: ScHse1
# Procedure, shortened: as §1
# ScLsb1 = target: ScLsb1
# Procedure, shortened: as §1
# ScLsb2 = target: ScLsb2
# Procedure, shortened: as §1
# ScLsb3 = target: ScLsb3
# Procedure, shortened: as §1
# ScLsb4 = target: ScLsb4
# Procedure, shortened: as §1
# ScMyo3 = target: ScMyo3
# Procedure, shortened: as §1
# ScMyo5 = target: ScMyo5
# Procedure, shortened: as §1
# ScNbp2 = target: ScNbp2
# Procedure, shortened: as §1
# ScPex13 = target: ScPex13
# Procedure, shortened: as §1
# ScRvs167 = target: ScRvs167
# Procedure, shortened: as §1
# ScSho1 = target: ScSho1
# Procedure, shortened: as §1
# ScSla1-D1-D2 = target: ScSla1-D1-D2
# Procedure, shortened: as §1
# ScSla1-D3 = target: ScSla1-D3
# Procedure, shortened: as §1
# SpAbp1-D1 = target: SpAbp1-D1
# Procedure, shortened: as §1
# SpBbc1 = target: SpBbc1
# Procedure, shortened: as §1
# SpBzz1-D1 = target: SpBzz1-D1
# Procedure, shortened: as §1
# SpBzz1-D2 = target: SpBzz1-D2
# Procedure, shortened: as §1
# SpCyk3 = target: SpCyk3
# Procedure, shortened: as §1
# SpHof1 = target: SpHof1
# Procedure, shortened: as §1
# SpHof1-2 = target: SpHof1-2
# Procedure, shortened: as §1
# SpHof1-3 = target: SpHof1-3
# Procedure, shortened: as §1
# SpHse1 = target: SpHse1
# Procedure, shortened: as §1
# SpLsb1 = target: SpLsb1
# Procedure, shortened: as §1
# SpLsb4 = target: SpLsb4
# Procedure, shortened: as §1
# SpMyo1 = target: SpMyo1
# Procedure, shortened: as §1
# SpNbp2 = target: SpNbp2
# Procedure, shortened: as §1
# SpPex13 = target: SpPex13
# Procedure, shortened: as §1
# SpRvs167 = target: SpRvs167
# Procedure, shortened: as §1
# SpSla1-D1-D2 = target: SpSla1-D1-D2
# Procedure, shortened: as §1
# SpSla1-D3 = target: SpSla1-D3
# Procedure, shortened: as §1
binder,measurement,setting,value
NPLPKEPRLPKRKVA,SPOT peptide array binding signal intensity,AgAbp1,16
same,SPOT peptide array binding signal intensity,AgBbc1,254
same,SPOT peptide array binding signal intensity,AgBem1-D1,66.5
same,SPOT peptide array binding signal intensity,AgBzz1-D1,48
same,SPOT peptide array binding signal intensity,AgBzz1-D2,78.5
same,SPOT peptide array binding signal intensity,AgCyk3,1
same,SPOT peptide array binding signal intensity,AgFus1,20
same,SPOT peptide array binding signal intensity,AgHof1,28
same,SPOT peptide array binding signal intensity,AgHse1,134
same,SPOT peptide array binding signal intensity,AgLsb1,3.25
same,SPOT peptide array binding signal intensity,AgLsb4,2040
same,SPOT peptide array binding signal intensity,AgMyo5,≤ 0
same,SPOT peptide array binding signal intensity,AgNbp2,25
same,SPOT peptide array binding signal intensity,AgRvs167,23
same,SPOT peptide array binding signal intensity,AgSho1,37
same,SPOT peptide array binding signal intensity,AgSla1-D1-D2,28
same,SPOT peptide array binding signal intensity,AgSla1-D3,9
same,SPOT peptide array binding signal intensity,CaAbp1-D1,655
same,SPOT peptide array binding signal intensity,CaAbp1-D2,376
same,SPOT peptide array binding signal intensity,CaBbc1,1010
same,SPOT peptide array binding signal intensity,CaBem1-D1,30
same,SPOT peptide array binding signal intensity,CaBzz1-D1,122
same,SPOT peptide array binding signal intensity,CaBzz1-D2,95.5
same,SPOT peptide array binding signal intensity,CaCyk3,6.5
same,SPOT peptide array binding signal intensity,CaFus1,190
same,SPOT peptide array binding signal intensity,CaHof1,2
same,SPOT peptide array binding signal intensity,CaHse1,10.8
same,SPOT peptide array binding signal intensity,CaLsb1,4
same,SPOT peptide array binding signal intensity,CaLsb4,3890
same,SPOT peptide array binding signal intensity,CaMyo5,4
same,SPOT peptide array binding signal intensity,CaNbp2,112
same,SPOT peptide array binding signal intensity,CaRvs167,303
same,SPOT peptide array binding signal intensity,CaRvs167-3,4.5
same,SPOT peptide array binding signal intensity,CaSho1,60
same,SPOT peptide array binding signal intensity,CaSla1-D1-D2,1220
same,SPOT peptide array binding signal intensity,CaSla1-D3,6
same,SPOT peptide array binding signal intensity,ScAbp1,147
same,SPOT peptide array binding signal intensity,ScBbc1,168
same,SPOT peptide array binding signal intensity,ScBem1-D1,12.5
same,SPOT peptide array binding signal intensity,ScBzz1-D1,81
same,SPOT peptide array binding signal intensity,ScBzz1-D2,56.5
same,SPOT peptide array binding signal intensity,ScCyk3,3
same,SPOT peptide array binding signal intensity,ScFus1,42
same,SPOT peptide array binding signal intensity,ScHof1,1.25
same,SPOT peptide array binding signal intensity,ScHse1,337
same,SPOT peptide array binding signal intensity,ScLsb1,29.5
same,SPOT peptide array binding signal intensity,ScLsb2,≤ 0
same,SPOT peptide array binding signal intensity,ScLsb3,3820
same,SPOT peptide array binding signal intensity,ScLsb4,1350
same,SPOT peptide array binding signal intensity,ScMyo3,≤ 0
same,SPOT peptide array binding signal intensity,ScMyo5,≤ 0
same,SPOT peptide array binding signal intensity,ScNbp2,41
same,SPOT peptide array binding signal intensity,ScPex13,58.2
same,SPOT peptide array binding signal intensity,ScRvs167,1460
same,SPOT peptide array binding signal intensity,ScSho1,286
same,SPOT peptide array binding signal intensity,ScSla1-D1-D2,546
same,SPOT peptide array binding signal intensity,ScSla1-D3,4.5
same,SPOT peptide array binding signal intensity,SpAbp1-D1,86
same,SPOT peptide array binding signal intensity,SpBbc1,4.25
same,SPOT peptide array binding signal intensity,SpBzz1-D1,356
same,SPOT peptide array binding signal intensity,SpBzz1-D2,2.5
same,SPOT peptide array binding signal intensity,SpCyk3,≤ 0
same,SPOT peptide array binding signal intensity,SpHof1,120
same,SPOT peptide array binding signal intensity,SpHof1-2,262
same,SPOT peptide array binding signal intensity,SpHof1-3,464
same,SPOT peptide array binding signal intensity,SpHse1,198
same,SPOT peptide array binding signal intensity,SpLsb1,16
same,SPOT peptide array binding signal intensity,SpLsb4,7280
same,SPOT peptide array binding signal intensity,SpMyo1,≤ 0
same,SPOT peptide array binding signal intensity,SpNbp2,27
same,SPOT peptide array binding signal intensity,SpPex13,15
same,SPOT peptide array binding signal intensity,SpRvs167,1700
same,SPOT peptide array binding signal intensity,SpSla1-D1-D2,≤ 0
same,SPOT peptide array binding signal intensity,SpSla1-D3,15
